Laboratory results taken from PubChem BioAssay (NCI).
About 83,000 compounds went through this panel and 20% of them were active in at least one assay; those are over-represented in the sample as a whole.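 In brief: 96-well plates, 48 h treatment, single concentration, percent growth endpoint.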 Unmarked numbers belong to inactive results. The source made the active and inactive calls. Rule for the calls: active = growth percent below 10; inactive = the rest.

Key:
Test in all cases: NCI-60 one-dose screen, 48 h (100 = growth as untreated, 0 = no growth, -100 = all killed)
Conditions in all cases: 10 µM unless noted
HCT-15 colon = tested on: HCT-15 colon
HT29 colon = tested on: HT29 colon
SNB-75 CNS = tested on: SNB-75 CNS
SNB-19 CNS = tested on: SNB-19 CNS
U251 CNS = tested on: U251 CNS
PC-3 prostate = tested on: PC-3 prostate
SK-MEL-5 melanoma = tested on: SK-MEL-5 melanoma
UACC-62 melanoma = tested on: UACC-62 melanoma
SK-MEL-28 melanoma = tested on: SK-MEL-28 melanoma
SK-MEL-2 melanoma = tested on: SK-MEL-2 melanoma
EKVX NSCLC = tested on: EKVX NSCLC
SN12C renal = tested on: SN12C renal
UO-31 renal = tested on: UO-31 renal
TK-10 renal = tested on: TK-10 renal
ACHN renal = tested on: ACHN renal
CAKI-1 renal = tested on: CAKI-1 renal
A498 renal = tested on: A498 renal
CCRF-CEM leukemia = tested on: CCRF-CEM leukemia
MOLT-4 leukemia = tested on: MOLT-4 leukemia

Compound | growth (HCT-15 colon) | growth (HT29 colon) | growth (SNB-75 CNS) | growth (SNB-19 CNS) | growth (U251 CNS) | growth (PC-3 prostate) [%] | growth (SK-MEL-5 melanoma) | growth (UACC-62 melanoma) | growth (SK-MEL-28 melanoma) | growth (SK-MEL-2 melanoma) | growth (EKVX NSCLC) | growth (SN12C renal) | growth (UO-31 renal) | growth (TK-10 renal) | growth (ACHN renal) | growth (CAKI-1 renal) | growth (A498 renal) | growth (CCRF-CEM leukemia) | growth (MOLT-4 leukemia)
C=C(C)[C@@H]1CC[C@]2(c3nnc(-c4ccncc4)o3)CC[C@]3(C)[C@H](CC[C@@H]4[C@@]5(C)CCC(=O)NC(C)(C)[C@@H]5CC[C@]43C)[C@@H]12 | 100% | 99.6% | 93.7% | 92.5% | 96% | 69.5 | 90.1% | 79.7% | 109% | 111% | 95.1% | 91.8% | 76.6% | 143% | 98.7% | 51.1% | 99.3% | 95% | 85.6%
C=C(C)[C@@H]1CC[C@]2(/C=N/Nc3ccncc3)CC[C@]3(C)[C@H](CC[C@@H]4[C@@]5(C)CCCNC(C)(C)[C@@H]5CC[C@]43C)[C@@H]12 | 68.4% | 18.6% | 90.5% | 94.7% | 67.9% | 47.3 | 81.7% | 88.1% | 95.4% | 110% | 99.5% | 85.2% | 85% | 120% | 100% | 74.7% | 83.8% | 67.1% | 58%
Cn1cc(-c2csc(-c3cn(C(=O)OC(C)(C)C)c4ccc(Br)cc34)n2)c2cccnc21 | 93.4% | 93.4% | 78.9% | 93.2% | 87.4% | 87.5 | 97% | 91% | 108% | 91.5% | 79.2% | 87.4% | 82.4% | 92.5% | 48.8% | 79.3% | 96.3% | 71% | 97.4%
CCCC1CCCCN1C(=O)OCC(C)C (configuration not stated) | 108% | 102% | 99.5% | 102% | 103% | 96.5 | 109% | 103% | 113% | 108% | 104% | 102% | 74.5% | 107% | 100% | 90.2% | 108% | 96.3% | 95.3%
O=C(N/N=C\c1c(O)ccc2ccccc12)C1CC1 | 28.4% | 69.6% | 53.8% | 54.9% | 35.6% | 45.8 | 53.1% | 25.2% | 69.7% | 35.1% | 32.1% | 66.5% | 8.64% (active) | 78.1% | 23.6% | 2.09% (active) | 102% | 11.9% | 9.27% (active)
N#C/C(=C\c1ccc(-c2ccc(Br)cc2)o1)c1nc(-c2cccs2)cs1 | 98.8% | 105% | 97% | 95.1% | 99.3% | 95.9 | 99.6% | 86.2% | 99.1% | 109% | 79.6% | 94.5% | 82.1% | 185% | 105% | 100% | 99% | 94.1% | 97%
CN1CCN(c2ccc3nc(-c4[nH]ncc4Nc4ncnc5[nH]ccc45)[nH]c3c2)CC1 | 4.21% (active) | 7.01% (active) | -52.7% (active) | 2.27% (active) | 7.05% (active) | 11.7 | -13% (active) | 1.28% (active) | -11.3% (active) | -27.8% (active) | 2.05% (active) | 2.59% (active) | -9.13% (active) | -9.08% (active) | 0.294% (active) | 1.7% (active) | -45.7% (active) | 4.45% (active) | -13.6% (active)
O=C(O)/C(=C/c1ccc(O)cc1)c1ccccc1 | 104% | 104% | 88.4% | 99.7% | 93.7% | 90.4 | 95.5% | 107% | 102% | 105% | 105% | 96.9% | 68.9% | 98.3% | 101% | 104% | 93.2% | 94.5% | 97.5%
